According to PubChem BioAssay (NCI):
About 83,000 compounds went through this panel and 20% of them were active in at least one assay; those are over-represented in the sample as a whole.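 Note: values are percent growth. 100 is the growth of untreated cells, values between 100 and 0 indicate rising inhibition; between -100 and 0 indicates cell death.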 A number with no mark means an inactive call. Active and inactive are the calls of the source. Rule for the calls: active = growth percent below 10; inactive = the rest.

Columns and labels:
Experiment in all cases: NCI-60 one-dose screen, 48 h (100 = growth as untreated, 0 = no growth, -100 = all killed)
Settings in all cases: 10 µM unless noted
SR leukemia = test system: SR leukemia
RPMI-8226 leukemia = test system: RPMI-8226 leukemia
OVCAR-8 ovarian = test system: OVCAR-8 ovarian
OVCAR-5 ovarian = test system: OVCAR-5 ovarian
OVCAR-4 ovarian = test system: OVCAR-4 ovarian
SK-OV-3 ovarian = test system: SK-OV-3 ovarian
IGROV1 ovarian = test system: IGROV1 ovarian
OVCAR-3 ovarian = test system: OVCAR-3 ovarian
HS 578T breast = test system: HS 578T breast
NCI/ADR-RES ovarian = test system: NCI/ADR-RES ovarian

Structure (SMILES) | growth (SR leukemia) | growth (RPMI-8226 leukemia) | growth (OVCAR-8 ovarian) | growth (OVCAR-5 ovarian) | growth (OVCAR-4 ovarian) | growth (SK-OV-3 ovarian) | growth (IGROV1 ovarian) | growth (OVCAR-3 ovarian) | growth (HS 578T breast) | growth (NCI/ADR-RES ovarian)
CC(=O)c1c(Nc2cccc(F)c2)[nH]c2c(Cl)cc(Cl)c(Cl)c2c1=O | 14.8% | -8.11% (active) | 7.74% (active) | 15.3% | 13.5% | 1.25% (active) | 17.9% | 14.8% | 4.68% (active) | 3.89% (active)
C/C(=N\Nc1ccccc1)c1ccc(NC2=CC(=O)c3ccccc3C2=O)cc1 | 59.2% | 64.3% | 59.8% | 72.5% | 43% | 65.3% | 50.8% | 15.4% | 65.5% | 54%
O=C(Nc1cc(Cl)ccc1O)c1ccccc1Nc1ccnc(C(F)(F)F)c1 | -26.3% (active) | -21.5% (active) | 10.6% | 68.6% | 19.8% | 49.9% | 1.77% (active) | -6.87% (active) | -2.86% (active) | -2.27% (active)
CCC(C)(C)c1ccc(Nc2ccc(Nc3ccc(C(C)(C)CC)cc3)cc2)cc1 | 87.7% | 76.8% | 87.7% | 93.8% | 89.2% | 89.7% | 95.3% |  | 88.9% | 91.7%
C=C1C(=O)O[C@H]2[C@H]1CC/C(COC(=O)C(=O)c1c[nH]c3ccc(Cl)cc13)=C\CC[C@@]1(C)O[C@@H]21 | 1.13% (active) | -39.1% (active) | -30.3% (active) | -36.6% (active) | -89.3% (active) | 26.2% | -81% (active) | -95% (active) | -14.2% (active) | -20% (active)
N#CC1=C(N)Oc2c(sc3c(F)cccc23)C1c1ccc([N+](=O)[O-])cc1 (stereo not drawn) | 5.1% (active) | -9.41% (active) | -21.6% (active) | -14.6% (active) | 15.1% | -7.03% (active) | -26% (active) | -55.1% (active) | -26.1% (active) | -14.2% (active)
Cc1nc(N/N=C/c2cn(-c3ccccc3)nc2-c2cc3ccccc3oc2=O)sc1N=Nc1ccccc1 | 29.9% | 89.3% | 103% | 104% | 85.4% | 109% | 89.1% | 92.1% | 90.2% | 88%
CCOC(=O)c1c(C)nc2ccccc2c1/C=C/c1ccc(F)cc1 | 56.3% | 48.7% | 70.4% | 93.1% | 64.2% | 87.6% | 66.6% | 80.8% | 96.3% | 41.2%
Cc1cc(O)c(=O)cc2c1C[C@H]1CC(C)(C)/C=C/C[C@]3(C)Oc4cc(=O)c(O)cc(C)c4C[C@H]3C[C@H](O)[C@@]1(C)O2 | 12.4% | 3.46% (active) | 5.84% (active) | 18.9% | 9.54% (active) | -5.53% (active) | 11.2% | 15.5% | 30% | 0.831% (active)
CCOC(=O)c1nnn(-c2no[n+]([O-])c2-c2ccc(OC)cc2)c1COc1cccc2cccnc12 | 6.52% (active) | 4.48% (active) | 0.67% (active) | 48.6% | 27% | 12.4% | 23.5% | 16.8% | 24.8% | 9.15% (active)
COc1ccc(C2C3=C(COC3=O)N(CCO)c3cc4c(cc32)OCO4)cc1OC (stereo not drawn) | 24.3% | 88.8% | 102% | 94.7% | 88.1% | 84.1% | 60.9% | 43% | 92.4% | 94.7%
C#COc1cccc(Nc2ncnc3cc(NC(=O)[C@H](C)Cl)ccc23)c1 | 92.6% [6.25 µM] | 100% [6.25 µM] | 9.3% [6.25 µM] (active) | 25% [6.25 µM] | 56.6% [6.25 µM] | 3.8% [6.25 µM] (active) | 9.75% [6.25 µM] (active) | 7.9% [6.25 µM] (active) | 24.8% [6.25 µM] | 14.8% [6.25 µM]
C=C(C)[C@@H]1CC[C@]2(C)[C@H](C=CC3=C4C[C@@](C)(CO)CC[C@]4(C)CC[C@]32C)[C@@]1(C)CCCN | -31.4% (active) | -33.3% (active) | -38.7% (active) | 19.1% | -55.4% (active) | 8.02% (active) | 6.46% (active) |  | -51.2% (active) | -40.7% (active)
C#CCOc1ccc2nc(CCl)c(Cl)c(Nc3cccc(C(F)(F)F)c3)c2c1 | 17.7% | 62.7% | 82.7% | 104% | 101% | 114% | 85.1% |  | 88.8% | 97.1%
N#Cc1c(-c2ccccc2)nc2c(c(-c3ccc(Cl)cc3)nn2-c2ccccc2)c1-c1ccc([N+](=O)[O-])cc1 | 63.4% | 101% | 98.5% | 99.9% | 109% | 102% | 103% |  | 104% | 101%
COc1ccc(C(=O)Nc2ncc(Cc3ccc(Cl)cc3)s2)cc1 | 5.82% (active) | 18.2% | 25.7% | 30.2% | 49.1% | 40% |  | -16.2% (active) | 18.2% | 9.45% (active)
O=S(=O)(Nc1ccc2ccccc2c1)c1ccc(-c2cnc(C3CC3)o2)cc1 | 16.5% | 12% | 24.6% | 48% | 70.4% | 32.7% | 39.1% |  | 13.4% | 9.69% (active)
Cc1cc(Cl)nc(N2CCN(CCNc3ccnc4cc(Cl)ccc34)CC2)n1 | -7.81% (active) | 13.5% | 61.5% | 66.6% | 40.1% | 56.9% | 61% |  | 76.8% | 45.2%
c1ccc(-c2c(-c3ccccc3)[n+](Cc3ccc4ccccc4c3)cn2Cc2ccc3ccccc3c2)cc1 | -74.5% (active) | -54.9% (active) | -87.4% (active) | -29.1% (active) | -81.5% (active) | -97.9% (active) | -73.8% (active) |  | -27.8% (active) | 70.5%
Cc1ccc(S(=O)(=O)OCC#CCOS(=O)(=O)c2ccc(C)cc2)cc1 | 10.8% | 20.2% | 34.6% | 112% | 73.4% | 98.3% | -40.2% (active) |  | 62.4% | 31%
C=C[C@@]1(C)CC(=O)[C@@H](C(C)(C)c2cn(C)c3ccc(Br)cc23)C[C@@H]1O[Si](C)(C)C(C)(C)C | 103% | 87.5% | 101% | 106% | 94.2% | 115% | 112% |  | 112% | 101%
CCOc1ccc(NC(=O)Nc2ccc(OCC)cc2)cc1 | 99.4% | 109% | 103% | 111% | 112% | 103% |  | 105% | 101% | 106%
O=c1ccc2ccc(OCCN3CCCCC3)cc2o1 | -35.7% (active) | -23.8% (active) | 95.2% | 102% | 113% | 82.7% | 110% |  | 96.5% | 99.9%
Cc1cc(C(=O)CCCC(=O)c2cc(C)c(O)c(C)c2)cc(C)c1O | 81.9% | 94.2% | 104% | 95.8% | 93.1% | 98% | 95.9% |  | 98.8% | 98%
C=CC(=O)Nc1cccc(Oc2nccc(Nc3nnc(-c4ccc(Br)cc4)s3)n2)c1 | 89.3% | 87.4% | 98.5% | 95.4% | 86.4% | 91% | 101% |  | 93.4% | 99.8%
CC1=Nc2cnc(Nc3ccc(N4CCCCC4)cc3)nc2Nc2ccccc21 | 34% | 34.3% | 77.2% | 82.7% | 52.2% | 104% | 63.3% |  | 84.5% | 62.6%
COc1cc(C=C2C(=O)NC(=S)NC2=O)cc(CN2CCCC2)c1O | 107% | 106% | 108% | 106% | 119% | 94.4% | 106% |  | 106% | 108%
CCN(CC)CCOc1ccc(/C(=C(\C)Cc2ccc(OC)cc2)c2ccc(OC(=O)NCc3ccccc3)cc2)cc1 | -53% (active) | 3.04% (active) | 68.7% | 81.9% | 58% | 91.2% | 77.5% |  | 63.2% | 78.7%
